The source of these data is PubChem BioAssay AID1024 (Sanford-Burnham Center for Chemical Genomics, 2008).

Out of some 96,000 compounds screened, about 1,400 (1.5%) were called active. This is one part of a sample in which actives are shown more often than they occur. A number with no mark means an inactive call.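 How the source made its calls: active means activation factor of 2 or more for CYP2C9 at a 5 µM dose; inactive means the rest.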

Cytochrome P450 2C9 (Homo sapiens), sequence (P11712 whole entry, looked up): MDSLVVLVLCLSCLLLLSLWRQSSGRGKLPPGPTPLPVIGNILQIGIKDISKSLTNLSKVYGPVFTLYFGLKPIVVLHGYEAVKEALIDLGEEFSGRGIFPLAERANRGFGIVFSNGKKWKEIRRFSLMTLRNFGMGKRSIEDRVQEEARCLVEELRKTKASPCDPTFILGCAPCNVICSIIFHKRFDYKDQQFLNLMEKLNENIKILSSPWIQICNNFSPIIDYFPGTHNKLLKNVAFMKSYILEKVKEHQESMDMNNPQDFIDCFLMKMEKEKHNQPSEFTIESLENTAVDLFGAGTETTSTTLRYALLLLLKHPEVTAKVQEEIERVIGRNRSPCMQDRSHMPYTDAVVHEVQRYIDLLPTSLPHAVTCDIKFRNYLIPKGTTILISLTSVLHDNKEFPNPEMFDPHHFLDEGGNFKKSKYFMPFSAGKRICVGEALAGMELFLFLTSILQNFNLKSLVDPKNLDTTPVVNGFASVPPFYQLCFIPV

The assay addresses Cytochrome P450 2C9 (Homo sapiens) (UniProt P11712). Description: human CYP2C9 activators, primary screen, biochemical, luminescence (AID 1024).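 Further: 0 = sulfaphenazole-blocked wells and 1 = vehicle-only wells.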 The conditions noted are these: recombinant CYP2C9, luciferin-H conversion, at 5 µM, hits give high values, factor 1 = untreated enzyme, 0 = blocked.
Turning to `CCN(c1ccccc1)S(=O)(=O)c1ccc(N)cc1`, the activation factor is 2.4 (active).

Consider `COc1ccc(NC(=O)CN2CCN(S(=O)(=O)c3ccc(F)cc3)CC2)cc1Cl`, for which the activation factor was 0.8.

For `CN=C1S/C(=C\c2ccc(Sc3ccc(Cl)cc3)o2)C(=O)N1C`, the activation factor was 0.7.

Turning to `CCOC(=O)N1CCN(C(=O)c2cc3c(ccc4ccccc43)oc2=O)CC1`, the activation factor was 0.5.

Consider `FC(F)(F)c1cccc(-c2cc3ccccc3nc2N2CCCC2)c1`, for which the activation factor was 0.9.

In the case of `CCN(CC)C(=O)CSc1nnc(-c2cccc(OC)c2)o1`, the activation factor was 1.6.

`CSc1nc(-c2ccco2)nn1C(=O)CCc1ccccc1`: the activation factor was 1.1.

Take `Cc1cc(C)c2c3c(sc2n1)C(c1ccccc1)C(C#N)=C(N)O3` (stereo unspecified): the activation factor is 0.9.

With `O=C(CSc1nc(C2CC2)nc2ccccc12)Nc1ccc2c(c1)OCCO2`, the activation factor was 0.6.

On to `O=C(CSCc1ccccc1)N1CCc2ccccc21`, for which the activation factor was 1.1.

Take `COC(=O)C(C)N(C#N)c1nc(C)nc(C)n1` (stereo unspecified): the activation factor is 2.4 (active).

As to `O=C(CSCc1ccc([N+](=O)[O-])cc1)NCCSCc1ccccc1`, the activation factor was 0.6.

As to `Cc1cccc(C)c1NC(=O)c1ccc(CN2CCc3ccccc3C2)cc1`, the activation factor was 1.1.

Consider `COC(=O)c1ccccc1NC(=O)Cn1nc(C(F)(F)F)c2c1CCC2`, for which the activation factor was 0.8.

For `O=C(CCCCn1c(=O)[nH]c2ccccc2c1=O)NCc1ccc2c(c1)OCO2`, the activation factor is 0.3.

For the compound `CCOC(=O)n1c(SCC(=O)N(CC)CC)nc2ccccc21`, the activation factor was 0.7.

As for `CCCc1cc(=O)[nH]c(SCC(=O)c2cc(C)n(CCC)c2C)n1`, the activation factor is 0.9.

As to `CCOC(=O)c1sc(C)c2c1NC(C)(c1cccc3ccccc13)NC2=O` (stereo unspecified), the activation factor was 0.

In the case of `CC(=O)Nc1ccc(S(=O)(=O)N2CCCC2C(=O)O)cc1` (stereo unspecified), the activation factor was 1.1.

With `Cn1c(=O)c2c(nc(N3CCCCCC3)n2CC(=O)c2ccc(Br)cc2)n(C)c1=O`, the activation factor was 0.8.

Take `O=C(CCS(=O)(=O)c1cccc2nsnc12)N1CCN(c2ccccc2F)CC1`: the activation factor was 2.4 (active).

Turning to `O=C(Nc1ccc2c(c1)OCO2)C1CC(c2c(F)cccc2Cl)=NO1` (stereo unspecified), the activation factor is 2.6 (active).

With `CO/N=C/c1ccc(N2CCN(C(=O)c3cccc(Cl)c3)CC2)c([N+](=O)[O-])c1`, the activation factor is 0.9.

As for `COCc1cc(C)nc2sc3c(=O)n(-c4cccc5ccccc45)nnc3c12`, the activation factor was 0.7.

For the compound `COc1cccc(C(=O)NNC(=O)c2ccccc2Br)c1`, the activation factor is 2.8 (active).

Consider `COc1ccc(S(=O)(=O)N2CCCCC2)cc1Br`, for which the activation factor is 2.1 (active).

As to `C=CCNC(=O)c1cc(-c2ccccc2O)on1`, the activation factor was 1.5.

For the compound `O=C(CN1CCN(S(=O)(=O)c2ccc(Cl)s2)CC1)NCc1ccc(Cl)cc1`, the activation factor was 0.4.

Consider `COc1ccc(N(CC(=O)N/N=C/c2cccs2)S(=O)(=O)c2ccc(OC)c(OC)c2)cc1`, for which the activation factor was 0.6.

Consider `COc1ccc([N+](=O)[O-])cc1NC(=O)CCc1ccccc1`, for which the activation factor was 1.7.

As for `O=C1c2cccnc2C(=O)N1Cc1cccs1`, the activation factor is 0.9.

`N#Cc1ccc(-c2ccc(Cl)cc2)nc1Oc1ccc(F)cc1`: the activation factor was 0.9.

`COc1ccc(CNC(=O)C2CCC(CNc3c(N4CCOCC4)c(=O)c3=O)CC2)cc1` (stereo unspecified): the activation factor was 1.1.

Regarding `CC1CC(C)CN(S(=O)(=O)c2cccc(C(=O)N3C(=O)c4cccc(N)c4C3=O)c2)C1` (stereo unspecified), the activation factor is 0.9.

Consider `CCOC(=O)c1c(NC(=O)c2ccc(N3CCOCC3)c([N+](=O)[O-])c2)sc(C)c1C`, for which the activation factor was 0.9.

Consider `Clc1ccc(Cl)c(Oc2ccc(Oc3nc(Cl)ccc3Cl)cc2)n1`, for which the activation factor is 2 (active).

With `Cc1ccc(CNC(=O)C2CC(c3ccccc3[N+](=O)[O-])=NO2)o1` (stereo unspecified), the activation factor was 1.2.

Consider `Cc1ccc(C(=O)OC2=CC(=O)CC(C)(C)C2)cc1`, for which the activation factor is 0.7.

As for `COc1ccccc1NC(=O)/C=C/C(N)=O`, the activation factor was 1.2.

As for `C=CCNC(=O)c1sc(SC)cc1-c1ccc(Cl)cc1`, the activation factor is 0.4.

Turning to `CCN(CC)c1ccc(/C=N/Nc2nc(C)cc(=O)[nH]2)cc1`, the activation factor is 1.2.

Regarding `Cc1c(Nc2nc3ccccc3nc2NS(=O)(=O)c2cccs2)c(=O)n(-c2ccccc2)n1C`, the activation factor was 0.5.

As for `Cc1cc([N+](=O)[O-])ccc1NCc1cccc([N+](=O)[O-])c1`, the activation factor is 1.

Take `COc1ccc(Cl)cc1C(=O)NCC#N`: the activation factor is 1.8.

`O=C(NCc1cccs1)C1CCN(S(=O)(=O)c2ccc3c(c2)OCCO3)CC1`: the activation factor is 2.7 (active).

In the case of `COc1ccccc1NC(=O)c1ccc(C)s1`, the activation factor is 3.5 (active).

Turning to `COc1ccc(C2SCCN2S(=O)(=O)c2ccccc2)cc1OC` (stereo unspecified), the activation factor was 2.1 (active).

Consider `O=C(CCCN1C(=O)c2cccc3cccc(c23)C1=O)N1CCN(Cc2ccc3c(c2)OCO3)CC1`, for which the activation factor was 2.4 (active).

Take `COc1cccc(NC(=O)c2ccccc2SC)c1`: the activation factor was 1.

Take `Cc1cc(C)c2c(-n3cccc3)c(C(=O)NNS(=O)(=O)c3ccc(F)cc3)sc2n1`: the activation factor is 0.

Take `COc1ccc(Cl)cc1S(=O)(=O)N1CCN(CC(=O)C(C)(C)C)CC1`: the activation factor was 2.4 (active).

As for `Cc1nn(-c2ccccc2)c(Cl)c1C(=O)Nc1ccccc1`, the activation factor was 1.5.

As to `Cc1cc(OCCOc2cccc3cccnc23)c(C)cc1Cl`, the activation factor was 2.7 (active).

On to `Cc1cc(C(=O)CSc2nc(N)cc(=O)[nH]2)c(C)n1CCc1ccc(Cl)cc1`, for which the activation factor is 0.9.

Regarding `COc1ccc(S(=O)(=O)NC(CC(=O)NCc2ccccc2OC)c2ccco2)cc1` (stereo unspecified), the activation factor was 1.4.

For the compound `Cc1cccc(C)c1NC(=O)CCS(=O)(=O)c1cccc2nsnc12`, the activation factor is 1.

Regarding `COc1cccc(/C=N\Nc2nncc(-c3ccccc3)n2)c1`, the activation factor is 0.9.

Turning to `CNS(=O)(=O)c1cnccc1N1CCN(c2cccc(C)c2)CC1`, the activation factor was 0.4.

Consider `O=C(NCc1ccccc1Cl)c1csc2c1CCCCC2`, for which the activation factor is 2.5 (active).

Consider `CCOC(=O)C1CN(S(=O)(=O)c2ccc(F)cc2)C1`, for which the activation factor is 0.9.

Regarding `O=C(NCc1ccc2c(c1)OCO2)C1CCCN(S(=O)(=O)c2cccs2)C1` (stereo unspecified), the activation factor is 0.1.

For `CCOC(=O)N1CCN(CC(=O)n2c(C)c(C)c3ccccc32)CC1`, the activation factor was 2.3 (active).

For `COc1ccccc1-c1nnc(SCC(=O)N2CC(C)CC(C)C2)o1` (stereo unspecified), the activation factor was 3.9 (active).

With `O=C(O)C1CCCN(S(=O)(=O)c2cccc3cccnc23)C1` (stereo unspecified), the activation factor is 1.2.

For `COc1ccccc1NC(=O)COc1ccc(C(=O)OCC(=O)N(C(C)C)C(C)C)cc1OC`, the activation factor is 0.6.

For the compound `COc1ccccc1Cc1nc(-c2ccc(C)cc2)no1`, the activation factor was 0.9.

On to `Cc1ccc2c(c1)-c1c(ssc1=S)C(C)(C)N2C(=O)CN1C(=O)c2ccccc2C1=O`, for which the activation factor was 0.2.

For `COc1cccc(C(=O)c2cc3ccc(O)cc3oc2=O)c1`, the activation factor was 0.1.

In the case of `O=C(Oc1ccccc1)Oc1ccc2c(c1)oc(=O)c1ccccc12`, the activation factor is 1.6.

In the case of `Cc1ccc(S(=O)(=O)N2CCCC2C(=O)NCc2ccco2)cc1` (stereo unspecified), the activation factor is 1.5.

For `COc1cc(/C=N\NC(=O)CNC(=O)c2cccc([N+](=O)[O-])c2)ccc1O`, the activation factor was 1.1.
